system: WHIM30 (cells of a triple-negative basal-like breast cancer xenograft); experiment: cell viability of combination (% of vehicle); higher = less cytotoxic; details: 1 µM; 72 h; partner dose: 10 nM
Experimental: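 PDX cells were treated for 72 h with each drug at 1 µM plus carfilzomib (10 nM; 100 nM for WHIM2). Luciferase viability is expressed as percent of vehicle.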

SMILES | cell viability of combination
COC(=O)NC(C(=O)NC(Cc1ccccc1)C(O)CN(Cc1ccc(-c2ccccn2)cc1)NC(=O)C(NC(=O)OC)C(C)(C)C)C(C)(C)C (stereo not given) [Atazanavir] + CC(C)C[C@H](NC(=O)[C@H](CCc1ccccc1)NC(=O)CN1CCOCC1)C(=O)N[C@@H](Cc1ccccc1)C(=O)N[C@@H](CC(C)C)C(=O)[C@@]1(C)CO1 [Carfilzomib] | 24.5
CS(=O)(=O)CCNCc1ccc(-c2ccc3ncnc(Nc4ccc(OCc5cccc(F)c5)c(Cl)c4)c3c2)o1.Cc1ccc(S(=O)(=O)O)cc1.Cc1ccc(S(=O)(=O)O)cc1 [Lapatinib Ditosylate] + CC(C)C[C@H](NC(=O)[C@H](CCc1ccccc1)NC(=O)CN1CCOCC1)C(=O)N[C@@H](Cc1ccccc1)C(=O)N[C@@H](CC(C)C)C(=O)[C@@]1(C)CO1 [Carfilzomib] | 23.7
COc1cccc2c1C(=O)c1c(O)c3c(c(O)c1C2=O)CC(O)(C(=O)CO)CC3OC1CC(N)C(O)C(C)O1.Cl (stereo not given) [Epirubicin HCl] + CC(C)C[C@H](NC(=O)[C@H](CCc1ccccc1)NC(=O)CN1CCOCC1)C(=O)N[C@@H](Cc1ccccc1)C(=O)N[C@@H](CC(C)C)C(=O)[C@@]1(C)CO1 [Carfilzomib] | 5.02
CCCCCCCCc1ccc(CCC(N)(CO)CO)cc1.Cl [Fingolimod (FTY720)] + CC(C)C[C@H](NC(=O)[C@H](CCc1ccccc1)NC(=O)CN1CCOCC1)C(=O)N[C@@H](Cc1ccccc1)C(=O)N[C@@H](CC(C)C)C(=O)[C@@]1(C)CO1 [Carfilzomib] | 16.7
CNC(=O)c1cc(Oc2ccc(NC(=O)Nc3ccc(Cl)c(C(F)(F)F)c3)c(F)c2)ccn1 [Regorafenib] + CC(C)C[C@H](NC(=O)[C@H](CCc1ccccc1)NC(=O)CN1CCOCC1)C(=O)N[C@@H](Cc1ccccc1)C(=O)N[C@@H](CC(C)C)C(=O)[C@@]1(C)CO1 [Carfilzomib] | 22.4
CC(C)c1nc(CN(C)C(=O)NC(C(=O)NC(Cc2ccccc2)CC(O)C(Cc2ccccc2)NC(=O)OCc2cncs2)C(C)C)cs1 (stereo not given) [Ritonavir] + CC(C)C[C@H](NC(=O)[C@H](CCc1ccccc1)NC(=O)CN1CCOCC1)C(=O)N[C@@H](Cc1ccccc1)C(=O)N[C@@H](CC(C)C)C(=O)[C@@]1(C)CO1 [Carfilzomib] | 27.3
COc1cc2ncnc(Nc3ccc(F)c(Cl)c3)c2cc1NC(=O)C=CCN1CCCCC1 + CC(C)C[C@H](NC(=O)[C@H](CCc1ccccc1)NC(=O)CN1CCOCC1)C(=O)N[C@@H](Cc1ccccc1)C(=O)N[C@@H](CC(C)C)C(=O)[C@@]1(C)CO1 [Carfilzomib] | 14.6
COc1cc2c(Oc3ccc(NC(=O)C4(C(=O)Nc5ccc(F)cc5)CC4)cc3F)ccnc2cc1OCCCN1CCOCC1 + CC(C)C[C@H](NC(=O)[C@H](CCc1ccccc1)NC(=O)CN1CCOCC1)C(=O)N[C@@H](Cc1ccccc1)C(=O)N[C@@H](CC(C)C)C(=O)[C@@]1(C)CO1 [Carfilzomib] | 22.4
COC(=O)C1=C(C)NC(C)=C(C(=O)OCCN(C)Cc2ccccc2)C1c1cccc([N+](=O)[O-])c1.Cl (stereo not given) [Nicardipine HCl] + CC(C)C[C@H](NC(=O)[C@H](CCc1ccccc1)NC(=O)CN1CCOCC1)C(=O)N[C@@H](Cc1ccccc1)C(=O)N[C@@H](CC(C)C)C(=O)[C@@]1(C)CO1 [Carfilzomib] | 13.8
CCOc1cc2ncc(C#N)c(Nc3ccc(OCc4ccccn4)c(Cl)c3)c2cc1NC(=O)C=CCN(C)C [Neratinib (HKI-272)] + CC(C)C[C@H](NC(=O)[C@H](CCc1ccccc1)NC(=O)CN1CCOCC1)C(=O)N[C@@H](Cc1ccccc1)C(=O)N[C@@H](CC(C)C)C(=O)[C@@]1(C)CO1 [Carfilzomib] | 17.5
Cn1cnc2c(F)c(Nc3ccc(Br)cc3F)c(C(=O)NOCCO)cc21 + CC(C)C[C@H](NC(=O)[C@H](CCc1ccccc1)NC(=O)CN1CCOCC1)C(=O)N[C@@H](Cc1ccccc1)C(=O)N[C@@H](CC(C)C)C(=O)[C@@]1(C)CO1 [Carfilzomib] | 36.1
COc1cc(C(=O)NS(=O)(=O)c2ccccc2C)ccc1Cc1cn(C)c2ccc(NC(=O)OC3CCCC3)cc12 [Zafirlukast] + CC(C)C[C@H](NC(=O)[C@H](CCc1ccccc1)NC(=O)CN1CCOCC1)C(=O)N[C@@H](Cc1ccccc1)C(=O)N[C@@H](CC(C)C)C(=O)[C@@]1(C)CO1 [Carfilzomib] | 17.9
Cc1ccc(NC(=O)c2ccc(CN3CCN(C)CC3)cc2)cc1Nc1nc(-c2cccnc2)cs1 [Masitinib (AB1010)] + CC(C)C[C@H](NC(=O)[C@H](CCc1ccccc1)NC(=O)CN1CCOCC1)C(=O)N[C@@H](Cc1ccccc1)C(=O)N[C@@H](CC(C)C)C(=O)[C@@]1(C)CO1 [Carfilzomib] | 28.7
CNC1CCC(c2ccc(Cl)c(Cl)c2)c2ccccc21.Cl (stereo not given) [Sertraline HCl] + CC(C)C[C@H](NC(=O)[C@H](CCc1ccccc1)NC(=O)CN1CCOCC1)C(=O)N[C@@H](Cc1ccccc1)C(=O)N[C@@H](CC(C)C)C(=O)[C@@]1(C)CO1 [Carfilzomib] | 11
Clc1ccc(C(Cn2ccnc2)OCc2ccc(Sc3ccccc3)cc2)c(Cl)c1.O=[N+]([O-])O (stereo not given) [Fenticonazole Nitrate] + CC(C)C[C@H](NC(=O)[C@H](CCc1ccccc1)NC(=O)CN1CCOCC1)C(=O)N[C@@H](Cc1ccccc1)C(=O)N[C@@H](CC(C)C)C(=O)[C@@]1(C)CO1 [Carfilzomib] | 21.1
Nc1c(CC(=O)[O-])cccc1C(=O)c1ccccc1.O.[Na+] [Amfenac Sodium Monohydrate] + CC(C)C[C@H](NC(=O)[C@H](CCc1ccccc1)NC(=O)CN1CCOCC1)C(=O)N[C@@H](Cc1ccccc1)C(=O)N[C@@H](CC(C)C)C(=O)[C@@]1(C)CO1 [Carfilzomib] | 23.7
Nc1ncn(C2OC(CO)C(O)C2O)c(=O)n1 (stereo not given) [5-Azacytidine] + CC(C)C[C@H](NC(=O)[C@H](CCc1ccccc1)NC(=O)CN1CCOCC1)C(=O)N[C@@H](Cc1ccccc1)C(=O)N[C@@H](CC(C)C)C(=O)[C@@]1(C)CO1 [Carfilzomib] | 20.7
CCOC(=O)C1=C(COCCN)NC(C)=C(C(=O)OC)C1c1ccccc1Cl (stereo not given) [Amlodipine] + CC(C)C[C@H](NC(=O)[C@H](CCc1ccccc1)NC(=O)CN1CCOCC1)C(=O)N[C@@H](Cc1ccccc1)C(=O)N[C@@H](CC(C)C)C(=O)[C@@]1(C)CO1 [Carfilzomib] | 15.8
CC(C)CC(NC(=O)C(CCc1ccccc1)NC(=O)CN1CCOCC1)C(=O)NC(Cc1ccccc1)C(=O)NC(CC(C)C)C(=O)C1(C)CO1 (stereo not given) [Carfilzomib (PR-171)] + CC(C)C[C@H](NC(=O)[C@H](CCc1ccccc1)NC(=O)CN1CCOCC1)C(=O)N[C@@H](Cc1ccccc1)C(=O)N[C@@H](CC(C)C)C(=O)[C@@]1(C)CO1 [Carfilzomib] | 9.47
CC(NCCCc1cccc(C(F)(F)F)c1)c1cccc2ccccc12.Cl (stereo not given) [Cinacalcet HCl] + CC(C)C[C@H](NC(=O)[C@H](CCc1ccccc1)NC(=O)CN1CCOCC1)C(=O)N[C@@H](Cc1ccccc1)C(=O)N[C@@H](CC(C)C)C(=O)[C@@]1(C)CO1 [Carfilzomib] | 18.6
